We go through 21 molecules from paper PMC11062922 (Nature Chemical Biology, 2023).

Design in all cases: species or system human, MV4-11 + K-562 + COLO205 + SK-N-BE2 + OVCAR-8
One assay has as its system MERTK. Particulars: read-out: apparent Kd; compound concentrations:100 nM and 1000 nM (sheet 'Samples'); n = 1.
The next assay relates to MAPK14. To be noted: read-out: apparent Kd, n = 1.
Another assay has as its system MAPKAPK2. Particulars: read-out: apparent Kd, n = 1.
In a further assay the test system is MYLK3. To be noted: read-out: apparent Kd; compound concentrations: 100 nM and 1000 nM (sheet 'Samples'), CATDS: 0.35775008511520401; n = 1.
The next assay deals with T1, T10.
T1 construct: gene NAT10
Particulars: read-out: apparent Kd; compound concentrations: 100 nM and 1000 nM (sheet 'Samples'), CATDS: 0.30543908388735203; n = 1.

The next assay concerns TTK. To be noted: read-out: apparent Kd; compound concentrations: 100 nM and 1000 nM (sheet 'Samples'), CATDS: 0.34120640497056598; n = 1.
A further assay deals with NQO1. To be noted: read-out: apparent Kd, compound concentrations: 100 nM and 1000 nM (sheet 'Samples'), n = 1.
A further assay deals with NNT. Particulars: read-out: apparent Kd, n = 1.
The subject of another assay is NQO2. To be noted: read-out: apparent Kd, n = 1.
The test system of a further assay is TGFBR1. To be noted: read-out: apparent Kd; compound concentrations:100 nM and 1000 nM (sheet 'Samples'); n = 1.
For a further assay, the system named is TGFBR2. Particulars: read-out: apparent Kd; compound concentrations:100 nM and 1000 nM (sheet 'Samples'); n = 1.
A further assay relates to NUAK2. Particulars: read-out: apparent Kd; compound concentrations:100 nM and 1000 nM (sheet 'Samples'); n = 1.
In another assay the test system is PIK3CG. To be noted: read-out: apparent Kd; compound concentrations:100 nM and 1000 nM (sheet 'Samples'); n = 1.
The next assay concerns MAPK9. Particulars: read-out: apparent Kd; compound concentrations: 100 nM and 1000 nM (sheet 'Samples'), CATDS: 1; n = 1.
The test system of another assay is MTHFD1. To be noted: read-out: apparent Kd, n = 1.
The subject of a further assay is TNK1. To be noted: read-out: apparent Kd; compound concentrations: 100 nM and 1000 nM (sheet 'Samples'), CATDS: 0.618875790720404; n = 1.
The next assay deals with NLK. Particulars: read-out: apparent Kd; compound concentrations:100 nM and 1000 nM (sheet 'Samples'); n = 1.
The next assay relates to PKM. To be noted: read-out: apparent Kd; compound concentrations:100 nM and 1000 nM (sheet 'Samples'); n = 1.
The test system of the next assay is RIOK2. To be noted: read-out: apparent Kd; compound concentrations: 100 nM and 1000 nM (sheet 'Samples'), CATDS: 0.53784196223168101; n = 1.
In a further assay the test system is PDGFRB. Particulars: read-out: apparent Kd; compound concentrations: 100 nM and 1000 nM (sheet 'Samples'), CATDS: 1; n = 1.
The subject of the next assay is PHKG2. Particulars: read-out: apparent Kd; compound concentrations:100 nM and 1000 nM (sheet 'Samples'); n = 1.
The subject of a further assay is PIM2. Particulars: read-out: apparent Kd; compound concentrations:100 nM and 1000 nM (sheet 'Samples'); n = 1.
A further assay relates to PIM3. To be noted: read-out: apparent Kd; compound concentrations:100 nM and 1000 nM (sheet 'Samples'); n = 1.
A further assay concerns PKN3. Particulars: read-out: apparent Kd; compound concentrations:100 nM and 1000 nM (sheet 'Samples'); n = 1.
The next assay concerns RIPK2. To be noted: read-out: apparent Kd; compound concentrations:100 nM and 1000 nM (sheet 'Samples'); n = 1.
The next assay concerns OPA1. To be noted: read-out: apparent Kd; compound concentrations:100 nM and 1000 nM (sheet 'Samples'); n = 1.
Another assay relates to PRKD1. Particulars: read-out: apparent Kd; compound concentrations:100 nM and 1000 nM (sheet 'Samples'); n = 1.
In a further assay the test system is PBK. Particulars: read-out: apparent Kd; compound concentrations: 100 nM and 1000 nM (sheet 'Samples'), CATDS: 0.354579243895072; n = 1.
In the next assay the test system is PIK3CD. To be noted: read-out: apparent Kd; compound concentrations: 100 nM and 1000 nM (sheet 'Samples'), CATDS: 0.84763293051447697; n = 1.
The mark [1] stands for this setting: compound concentrations:100 nM and 1000 nM (sheet 'Samples').

The structures appear in SMILES notation. Like-named read-outs stand apart in the source and are kept apart here.

With `CC(=O)N[C@@H](Cc1ccc(OP(=O)(O)O)cc1)C(=O)N[C@H]1CCC(=O)N2CCC[C@@H](C(=O)NC3CCc4ccccc43)N2C1=O` (some centres unmarked) [RO0324438-000], in the assay on MERTK, the potency estimated from few doses was 1220 nM.
On to `O=c1[nH]c2cc(Nc3ccc(F)cc3F)ccc2n1CC1CCCCC1` [BI00601000], for which the potency estimated from few doses is 27.6 nM in the assay on MAPK14 (compound concentrations: 100 nM and 1000 nM (sheet 'Samples'), CATDS: 0.69333991182184596); 97.2 nM in the assay on MAPKAPK2 (compound concentrations: 100 nM and 1000 nM (sheet 'Samples'), CATDS: 0.39097535171865).
As for `COc1ccc(-c2oc3ncnc(N)c3c2-c2ccc(NC(=O)Nc3cc(C(F)(F)F)ccc3F)cc2)cc1.Cl` [GW768505A], the potency estimated from few doses in the assay on MYLK3 was 1430 nM; in the assay on T10 it was 1970 nM; in the assay with TTK, 1570 nM.
Take `COC(=O)Nc1nc2cc(Oc3ccc(NC(=O)Nc4cccc(C(=O)O)c4)cc3)ccc2[nH]1.Cl` [GW701427A]: in the assay on NQO1 (CATDS: 1), the potency estimated from few doses is 1010 nM.
As for `c1cc(-c2cnn3nc(N4CCOCC4)ccc23)nc(NC2CC2)n1` [GW708336X], the potency estimated from few doses with NQO1 (CATDS: 1) is 1540 nM.
Turning to `CS(=O)(=O)CCNCc1nc(-c2ccc3ncnc(Nc4ccc(F)c(Cl)c4)c3c2)cs1.Cl` [GW461104A], the potency estimated from few doses in the assay with MERTK is 1190 nM; in the assay on NNT (setting [1]) it was 1740 nM.
For `CS(=O)(=O)CCNCc1nc(-c2ccc3ncnc(Nc4ccc(OCc5ccccc5)c(Cl)c4)c3c2)cs1.CS(=O)(=O)CCNCc1nc(-c2ccc3ncnc(Nc4ccc(OCc5ccccc5)c(Cl)c4)c3c2)cs1.Cl.Cl` [GW582764A], the potency estimated from few doses is 2020 nM in the assay on NNT (setting [1]) and 1880 nM in the assay on NQO2 (setting [1]).
For the molecule `Cc1ccc(-c2cc(-c3c[nH]nc3-c3ccccn3)ccn2)cc1` [GW684088X], the potency estimated from few doses was 741 nM with NQO2 (setting [1]), 490 nM in the assay with TGFBR1 and 2230 nM with TGFBR2.
As to `C[C@@H](CS(C)(=O)=O)Nc1ncc2cc(Oc3ccc(F)cc3F)c(=O)n(C)c2n1` [RO5044198-000], the potency estimated from few doses in the assay with MAPK14 (compound concentrations: 100 nM and 1000 nM (sheet 'Samples'), CATDS: 0.48313667011563999) was 88.4 nM; with MAPKAPK2 (compound concentrations: 100 nM and 1000 nM (sheet 'Samples'), CATDS: 0.45912582310815703), 97.4 nM; with NQO1 (CATDS: 0.21043150555446399), 1410 nM.
On to `COc1ccc(NC(=O)c2ccc(-c3cc(-c4nnc(C)o4)ccc3C)cc2)cc1` [GW595885X], for which the results for the potency estimated from few doses in the assay on NUAK2 and in the assay on PIK3CG were 1230 nM and 1410 nM, respectively.
Regarding `COC(=O)c1c(-c2ccccc2)c2cc(Br)ccc2c(=O)n1Cc1ccc(S(C)(=O)=O)cc1` [TPKI-100], the potency estimated from few doses in the assay on MAPK9 is 1460 nM.
On to `Cc1cc(NCC(c2ccccc2)c2ccccc2)nc(NCc2ccc(C(F)(F)F)cc2)n1` [GW497681X], for which the potency estimated from few doses was 2040 nM with MTHFD1 (compound concentrations: 100 nM and 1000 nM (sheet 'Samples'), CATDS: 0.41943372694081998); 909 nM in the assay with TNK1.
As to `COc1c(C(N)=O)cc(-c2ccc(Cl)cc2)cc1-c1ccc(S(N)(=O)=O)cc1` [GSK711701A], in the assay on NQO2 (compound concentrations: 100 nM and 1000 nM (sheet 'Samples'), CATDS: 1), the potency estimated from few doses is 1490 nM.
In the case of `O=C(Nc1n[nH]c2cc(-c3cccc(F)c3)ccc12)C1CC1` [SB-735464], the potency estimated from few doses in the assay with NLK is 1810 nM; with PKM, 2130 nM.
As for `COc1cccc(-n2nc(C)c3c(N/N=C(\C)c4ccncc4)ncnc32)c1` [GW809885X], the potency estimated from few doses in the assay on NNT (compound concentrations: 100 nM and 1000 nM (sheet 'Samples'), CATDS: 0.46713303896147801) is 1600 nM; in the assay on RIOK2, 1200 nM.
As for `COc1ccc(NC(=O)Nc2ccc(C)c(-c3ccc(C(=O)Nc4ccncc4)cc3)c2)cc1` [GSK1398475A], the potency estimated from few doses in the assay with PDGFRB is 1680 nM.
`COc1cccc(-c2nc(-c3ccccc3)[nH]c2-c2ccncc2)c1` [SB-610250]: the potency estimated from few doses in the assay with MAPK14 (setting [1]) is 1050 nM; with MAPKAPK2 (setting [1]) it was 1480 nM; in the assay on NQO2 (setting [1]) it was 131 nM; with PHKG2 it was 2340 nM; in the assay on PIM2, 1940 nM; with PIM3, 1430 nM. Moreover, the values for the potency estimated from few doses in the assay on PKN3 and in the assay on RIPK2 were 1320 nM and 204 nM, respectively.
Regarding `CCNC(=O)[C@@H]1CCCN2C(=O)CC[C@H](NC(=O)[C@H](Cc3ccc(OP(=O)(O)O)cc3)NC(C)=O)C(=O)N12` [RO0325851-000], in the assay with MTHFD1 (setting [1]), the potency estimated from few doses was 1840 nM.
As for `FC(F)(F)c1ccc(-c2nn3ncccc3c2-c2ccnc(Nc3cccc(C(F)(F)F)c3)n2)cc1` [GW828205X], the potency estimated from few doses is 1630 nM in the assay with OPA1 and 1820 nM in the assay with PRKD1.
Regarding `CC(=O)N1CCC(Nc2ncc3cc(Oc4ccc(F)cc4F)c(=O)n(C)c3n2)CC1` [RO5043011-000], the potency estimated from few doses in the assay on MAPK14 (compound concentrations: 100 nM and 1000 nM (sheet 'Samples'), CATDS: 0.40238945157455502) was 40.9 nM; in the assay with MAPKAPK2 (setting [1]) it was 14.2 nM.
As for `Cl.Cl.Cl.N#Cc1ccc(CCNc2nccc(-c3cccc(CN4CCNCC4)c3)n2)cc1.N#Cc1ccc(CCNc2nccc(-c3cccc(CN4CCNCC4)c3)n2)cc1` [GSK2137462A], the potency estimated from few doses was 1350 nM in the assay with PBK and 134 nM in the assay on PIK3CD.
